Reference: PubChem BioAssay (NCATS)
“And” between values parts separate entries of the source, which are not always exact repeats. Equal entries are not always repeated. Results filed as inconclusive are left out. Where a call stands in place of a potency, no number is given. The source made the active and inactive calls. Unless noted, the call rests on the fitted dose curve; in most records, active means well fitted curve in the direction sought with a large enough effect; inconclusive means small, poorly fitted or top-dose-only effect, or another doubt; inactive means no such curve, though single readings can be large; an effect the other way counts as inactive or inconclusive.

Assays:
[1] = biological target: Alpha-galactosidase (Coffea arabica) (UniProt Q42656); assay: Counterscreen for Glucocerebrosidase Inhibitors: qHTS Assay for Coffee Bean alpha-Galactosidase at pH 5.9 (AID 998)
Outline: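 Enzyme 2 nM + cpd (0.7 nM–77 uM titration) + 4-MU-alpha-Gal 80 uM, pH 5.9 citrate/Tween-20, RT 20 min, NaOH/glycine stop pH 10, fluor 365/440. Normalized to no-enzyme and full-activity controls; Hill-fit AC50.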

[2] = Validation of Assay for Modulators of Lamin A Splicing (AID 1459; active means well fitted curve in the direction sought with a large enough effect in the signal ratio; the % refers to the signal ratio;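 further: cells exposed to compound for two days before reading; ratio rise marks activators and ratio drop marks inhibitors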)
Outline: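 Splicing correction read as GFP (500-530 nm) over DsRed2 (575-640 nm) object intensity after 48 h compound exposure of reporter HeLa S3 clones (600 cells/well, 2% FBS medium); ancitabine and cycloheximide titrations, 0.5% DMSO as vehicle.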

[3] = qHTS Assay for Lipid Storage Modulators (AID 1519; calls by dose curve); details: Drosophila S3 cells, BODIPY lipid droplet/cell ratio, laser cytometry, cells loaded with oleic acid
Outline: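 Cells seeded at 5,000 per well were treated with compounds over a concentration series and loaded with oleic acid (400 uM, as added). Lipid droplet fluorescence (488 nm excitation, 500-530 nm channel) was read by laser-scanning cytometry and normalized to 20 uM Triacsin C.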

[4] = biological target: DNA repair nuclease/redox regulator APEX1 (Homo sapiens) (UniProt P27695); assay: qHTS Validation Assay for Inhibitors of the Human Apurinic/apyrimidinic Endonuclease 1 (APE1) (AID 1705;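 further: TAMRA fluorescence gain over two minutes as APE1 cuts a quenched THF abasic duplex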)
Outline: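 Activity read as rising fluorescence (598 nm emission, 525 nm excitation) from incision of a TAMRA/BHQ-2 duplex carrying a THF abasic site (50 nM). Compound and enzyme sat 15 min at RT before substrate start; signal change between first and third 60-s reads.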

[5] = Counterscreen for APE1 Inhibitors: Fluorescent Dye Displacement Validation Assay (AID 1707); further: potency means the concentration at half of the fitted maximal effect
Outline: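 Loss of Thiazole Orange fluorescence marks promiscuous DNA binders. The dye (250 nM) is mixed with 50 nM abasic-site dsDNA in pH7.5 Tris buffer containing MgCl2, then compounds are added and emission is read once.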

[6] = biological target: Endonuclease 4 (Escherichia coli (strain K12)) (UniProt P0A6C1); assay: Counterscreen for APE1 Inhibitors: qHTS Validation Assay for Inhibitors of Endonuclease IV (AID 1708)
Outline: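 Conditions: 2 nM enzyme, 50 nM TAMRA/BHQ-2 substrate, pH 7.5 Tris buffer with 2 mM MgCl2, RT. Compound preincubation 15 min; readout three fluorescence reads 60 s apart, third-minus-first.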

[7] = qHTS for differential inhibitors of proliferation of Plasmodium falciparum line 7G8 (AID 1815);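 further: parasite growth measured after three days of incubation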; further: potency means the concentration at half of the fitted maximal effect
[8] = qHTS for differential inhibitors of proliferation of Plasmodium falciparum line GB4 (AID 1816); details: Potency: Plasmodium falciparum GB4 proliferation inhibition;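 further: parasite growth measured after 72 h incubation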; further: potency means the concentration at half of the fitted maximal effect
[9] = qHTS for differential inhibitors of proliferation of Plasmodium falciparum line 3D7 (AID 1876); further: potency means the concentration at half of the fitted maximal effect
[10] = qHTS for differential inhibitors of proliferation of Plasmodium falciparum line D10 (AID 1877);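 further: parasites grown with compound for 72 h before DNA staining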; further: potency means the concentration at half of the fitted maximal effect
[11] = measured here: cell count channel max response
[12] = measured here: lipid channel max response

Sequence of Alpha-galactosidase (Coffea arabica) (Q42656 whole entry, looked up): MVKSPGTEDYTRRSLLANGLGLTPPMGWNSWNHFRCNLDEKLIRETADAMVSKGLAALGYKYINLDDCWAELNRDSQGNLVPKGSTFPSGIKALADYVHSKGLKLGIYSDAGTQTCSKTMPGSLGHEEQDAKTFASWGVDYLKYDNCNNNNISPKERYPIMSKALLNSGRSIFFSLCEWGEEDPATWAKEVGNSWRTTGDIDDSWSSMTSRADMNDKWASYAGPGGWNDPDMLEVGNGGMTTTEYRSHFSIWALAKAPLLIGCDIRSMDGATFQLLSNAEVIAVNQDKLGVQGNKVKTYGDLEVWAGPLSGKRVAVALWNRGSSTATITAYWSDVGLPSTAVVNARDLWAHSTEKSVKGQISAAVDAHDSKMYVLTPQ
Sequence of DNA repair nuclease/redox regulator APEX1 (Homo sapiens) (P27695 whole entry, looked up): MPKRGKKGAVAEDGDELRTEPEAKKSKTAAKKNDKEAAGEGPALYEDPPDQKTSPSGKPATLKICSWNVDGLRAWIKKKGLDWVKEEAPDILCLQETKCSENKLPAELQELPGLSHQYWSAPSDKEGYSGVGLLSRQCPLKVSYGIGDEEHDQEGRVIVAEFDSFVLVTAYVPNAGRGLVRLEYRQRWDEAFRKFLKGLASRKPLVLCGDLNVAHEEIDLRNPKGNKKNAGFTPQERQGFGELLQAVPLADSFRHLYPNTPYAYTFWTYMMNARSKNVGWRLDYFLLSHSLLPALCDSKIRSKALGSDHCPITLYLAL

Structure (SMILES)	outcome [1]	outcome [2]	activity change, negative = inhibition ([3]; at 57.5 µM (top of the series))	max response [3, 11]	max response [3, 12]	Potency [4]	Potency [5]	Potency [6]	Potency [7]	Potency [8]	Potency [9]	Potency [10]	activity change, negative = inhibition ([3]; at 25.7 µM (top of the series))
C[C@@H]1O[C@H](C[N+](C)(C)C)C[C@H]1O	inactive	inactive	-2.01% (inactive)	40.6%	38%	inactive	inactive	inactive	inactive	inactive	inactive	inactive	–
NC(=NCCC[C@H](N)C(=O)O)N[N+](=O)[O-]	inactive	inactive	0.0348% (inactive)	-0.432%	0.435%	inactive	inactive	inactive	inactive	inactive	inactive	inactive	–
C#CCOC(=O)C1=CCCN(C)C1	inactive	inactive	6% (inactive)	13.4%	20.6%	inactive	inactive	–	–	–	12.6 µM (active)	–	–
CCCCc1ccc(C(=O)O)nc1	inactive	inactive	1.57% (inactive)	0.85% and 4.91%	-1.53% and 6.42%	inactive	inactive	–	inactive	inactive	–	inactive	-2.75% (inactive)
NC1CCc2cc(O)c(O)cc2C1 (stereo not drawn)	–	inactive	-0.984% (inactive)	-18.2%	-19.2%	inactive	–	inactive	inactive	–	inactive	–	–
CCCN1CCC[C@H](c2cccc(O)c2)C1	inactive	inactive	–	–	–	inactive	inactive	inactive	–	14.1 µM (active)	inactive	–	–
NCc1cc(=O)[nH]o1	inactive	inactive	-0.672% (inactive)	5.31%	4.46%	inactive	inactive	inactive	inactive	inactive	inactive	inactive	–
CC(=O)NCCc1c[nH]c2ccccc12	inactive	inactive	–	–	–	inactive	inactive	inactive	–	inactive	inactive	inactive	–
S=C(NC1CCCCC1)N1CCC(c2cnc[nH]2)CC1	inactive	inactive	0.457% (inactive)	8.5%	6.88%	inactive	inactive	–	inactive	–	11.2 µM (active)	inactive	–
NCCc1c[nH]c2ccc(O)cc12	inactive	inactive	0.919% (inactive)	-5.09% and -12.1%	-6.32% and -9.72%	inactive	inactive	–	inactive	inactive	inactive	inactive	-0.711% (inactive)
CCCN(CCC)[C@@H]1CCc2ccc(O)cc2C1	inactive	inactive	-4.72% (inactive) and 0.978% (inactive)	-36.9% and -10.5%	-41.2% and -9.44%	inactive	inactive	inactive	8.91 µM (active)	14.1 µM (active)	inactive	inactive	–
CC(Cc1ccc(O)cc1)NCC(O)c1cc(O)cc(O)c1 (stereo not drawn)	–	–	–	–	–	inactive	inactive	inactive	–	–	–	–	–
CC(=O)OCC1=C(C(=O)O)N2C(=O)[C@@H](N)[C@@H]2SC1	–	–	–	7.67%	10.5%	–	–	–	–	–	–	–	1.55% (inactive)
COc1ccc2c(c[n+](C)c3c4cc5c(cc4ccc23)OCO5)c1OC	inactive	–	–	–	–	inactive	14.1 µM (active)	inactive	14.1 µM (active)	14.1 µM (active)	–	–	–
Cc1c(C(=O)c2cccc3ccccc23)c2cccc3c2n1[C@H](CN1CCOCC1)CO3	inactive	–	–	–	–	inactive	inactive	inactive	–	7.94 µM (active)	–	12.6 µM (active)	–
CCC(=O)OC1CCC2C3CCC4=CC(=O)CC[C@@]4(C)C3CC[C@]12C (stereo partly drawn)	–	–	11.4% (inactive)	4.67%	18.5%	–	–	–	–	–	–	–	–
